High-throughput results from PubChem BioAssay.
Gal4-VP16 FLuc: inhibits Gal4-VP16 luciferase reporter, ROR gamma counter-screen; Drosophila S2 Gal4-VP16 UAS-luciferase, luminescence, 20 h; Potency, µM (series often up to 53.6 µM), for inactives: at the top dose activity, negative = inhibition, most hits filed as inhibitors; 310,000 tested, 3.5% active;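 further: Gal4-VP16 expression switched on by copper sulfate through the metallothionein promoter; nearly all actives have a fitted effect of over 50% in size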
RORgamma inh: ROR gamma (mouse) transcription inhibition. P51450. Drosophila S2 Gal4-RORgamma UAS-luciferase reporter, 20 h. Potency, µM (titrated, usually from 53.6 µM), inactives show top-dose activity change, negative = inhibition, actives largely listed as inhibitors. 310,000 tested, 5.4% active. AID 2551; further: nearly all actives have a fitted effect of over 60% in size
Target sequence (P51450 whole entry, looked up, the tested form may be a part): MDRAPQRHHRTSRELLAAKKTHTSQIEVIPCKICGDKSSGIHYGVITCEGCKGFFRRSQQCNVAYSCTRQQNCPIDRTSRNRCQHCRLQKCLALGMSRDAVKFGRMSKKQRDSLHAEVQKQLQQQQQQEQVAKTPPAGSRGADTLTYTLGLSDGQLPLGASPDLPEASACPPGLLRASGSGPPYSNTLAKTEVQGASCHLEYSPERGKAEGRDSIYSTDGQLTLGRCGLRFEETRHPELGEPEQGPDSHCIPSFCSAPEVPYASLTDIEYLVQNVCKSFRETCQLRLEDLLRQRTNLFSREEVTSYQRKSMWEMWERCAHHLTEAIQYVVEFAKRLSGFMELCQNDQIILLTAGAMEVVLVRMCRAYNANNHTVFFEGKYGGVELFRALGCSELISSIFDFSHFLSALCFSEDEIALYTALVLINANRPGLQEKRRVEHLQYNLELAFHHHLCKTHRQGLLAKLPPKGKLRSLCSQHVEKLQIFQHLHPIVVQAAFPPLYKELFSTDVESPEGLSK
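Luciferase reporter read in Schneider cells carrying Gal4-RORγ (mouse) and UAS-Photinus luciferase; cells given compound 1 h before 700 uM copper sulfate induction, then incubated 20 h at ambient temperature.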
Luc counter: blocks Kinase-Glo luciferase, a counter-screen artifact | Kinase-Glo luciferase, ATP luminescence, 8 min | Potency, µM (top dose mostly 38.3 µM), for inactives: top-dose activity change, negative = inhibition, hits mostly inhibitors | 200,000 tested, 0.28% active | AID 1379; further: nearly all actives have a fitted effect of over 60% in size
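Kinase-Glo luciferase light output from ATP and luciferin was measured with 10 uM ATP, within the enzyme's linear range. Buffer: 50 mM imidazole pH 7.2, 50 mM KCl, 7 mM MgCl2, 0.01% Tween 20, 0.05% BSA; luminescence read after 8 min at ambient temperature.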
Starred values were filed as active, the others as inactive; ? = inconclusive; · = no result given; ! = not confirmed by another sample; [ ] = another dose, or the depositor's remark. The list is not random: actives were taken first. Their share in the collection is about 6.4%. The call rests on the fitted dose curve; in most records, active means well fitted curve in the direction sought with a large enough effect; inconclusive means small, poorly fitted or top-dose-only effect, or another doubt; inactive means no such curve, though single readings can be large; an effect the other way counts as inactive or inconclusive. On the % scale 0 is the no-effect control and ±100 the full control effect; potency means the concentration at half of the fitted maximal effect.

SMILES | Gal4-VP16 FLuc | RORgamma inh | Luc counter
COc1cc(OC)cc(-c2nnc(SCc3ccc(C(=O)O)cc3)o2)c1 | -6% | 29% | ·
Cc1cc(C)nc(N/N=C/c2ccccc2OCc2ccc(Cl)cc2)n1 | ? | 10µM* | 0%
O=C(N/N=C/c1cc(Cl)cc(Cl)c1O)c1ccncc1 | ? | 3.2µM* | ·
O=C(O)c1cc(-c2ccc(O)cc2)nc2ccccc12 | -4% | -14% | -4%
CC(C)Cn1nnnc1S(=O)(=O)CCc1ccccc1 | 3% | 3% | 4%
CCC(C)(C)NC(=O)c1ccc2c(c1)N(CC(=O)NC1CCCC1)C(=O)C(C)(C)O2 | 8% | -13% | ·
CCOc1cccc(C(=O)NC(=S)NCc2cccnc2)c1 | ? | ? | -1%
S=C(NCc1cccs1)Nc1ccc(Br)cc1Cl | -19% | ? | 4%
O=C(O)c1ccc(NC(CSCc2ccccc2F)C(=O)O)c([N+](=O)[O-])c1 (configuration not stated) | 5% | -15% | 3%
O=C(CCCCCn1c(=S)[nH]c2ccc(N3CCOCC3)cc2c1=O)NCc1cccc(Cl)c1 | -2% | 10µM* | ·
COc1cccc(/C=N/NC(=O)CSc2ccccc2C)c1OC | -14% | -13% | 4%
O=C1C2C3c4ccccc4C(c4ccccc43)C2C(=O)N1c1nc(-c2ccccc2)cs1 (configuration not stated) | 0% | -8% | 0%
CCCCNC(=S)NC1CCCC1 | 18µM* | 10µM* | -2%
O=c1c(NCCc2ccc(Cl)cc2)c(-c2ccccc2)c1=O | -3% | -2% | ·
Cc1ccccc1NC(=O)CCCSc1nc2ccccc2s1 | 2.5µM* | 13µM* | 0%
O=C(O)CCC(=O)NNC(=O)c1ccc(-c2ccccc2)cc1 | 2% | 0% | -3%
O=C(NCc1cccnc1)NC1(C(F)(F)F)Oc2ccccc2O1 | ? | 10µM* | ·
COCc1cc(C)nc(Nc2ccccc2OC)c1C#N | 5% | 5% | ·
Cc1ccc(Cn2ccc(=O)c(Cc3c(Cl)cccc3Cl)c2C)cc1 | -14% | 28% | 4%
CCCCSc1nc(O)cc(=O)n1CC | -2% | 5% | 1%
COC(=O)c1cc(Sc2c(Cl)cccc2Cl)ccn1 | 6%[10 µM] | ? | -3%
CCOc1ccc(S(=O)(=O)N/N=C2/CC(c3ccccc3)Oc3ccccc32)cc1 (configuration not stated) | 9% | ? | -3%
COC(=O)c1cc(C(=O)OCC(=O)NC2CCCC2)cc([N+](=O)[O-])c1 | 3% | -32% | ·
Fc1ccc(NC(=S)N2CCN(c3cccc(C(F)(F)F)c3)CC2)cc1 | ? | ? | 4%
O=C(N/N=C\c1ccncc1)c1ccccc1O | ? | 11µM* | -3%
SMILES | Gal4-VP16 FLuc | RORgamma inh | Luc counter
N=C1SCC(=O)N1/N=C/c1ccccc1 | ? | 11µM* | -7%
O=C(CSc1nnc(-c2cccnc2)o1)c1cc2ccccc2oc1=O | 4µM* | ? | -4%
COc1ccc(NC(=O)C2CCCN(CCCc3ccccc3)C2)cc1OCC(C)C (configuration not stated) | -20% | -19% | ·
O=C1C2=C(C(=O)c3ccccc31)C1O[C@](CCCCN3C(=O)c4ccccc4C3=O)(Cc3ccccc31)O2 | -3%[10 µM] | 1%[10 µM] | ·
CCOc1cc(NC(=S)NCCCN2CCOCC2)c(OCC)cc1NC(=O)CC(C)C | -10% | -28% | -2%
CCOC(=O)C1CCCN(C(=O)CCn2nnnc2CN2CCOCC2)C1 (configuration not stated) | 1% | 0% | ·
Cc1cccc(CNC(=O)C2CCC(=O)N(C3CC3)C2)c1 (configuration not stated) | 0% | 12% | ·
N/C(=N\OC(=O)c1ccc(F)cc1)c1cccc([N+](=O)[O-])c1 | -11% | 2% | ·
C=CCOc1ccc(CNn2cn[nH]c2=S)cc1OCC | -13% | 11µM* | -2%
Cc1ccccc1NC(=S)N(Cc1cccs1)C1CCCC1 | ? | ? | 1%
O=C(N/N=C/c1ccc(Cl)cc1Cl)c1cccc(N2CCCC2=O)c1 | -3% | 8% | ·
Cc1sc(NC(=S)NC(=O)c2ccc(C(C)(C)C)cc2)c(C#N)c1C | 11µM* | 0.56µM* | -4%
Cn1c(-c2ccc(F)cc2)cnc1SCC(=O)N1CCCCC1 | ? | 10µM* | -2%
O=C(NC(=S)Nc1nc(-c2ccccc2)cs1)c1cccs1 | -9% | -1% | 9%
O=C(N/N=C/c1ccco1)c1cccc([N+](=O)[O-])c1 | -28% | ? | -1%
C/C(=N\NC(=O)c1ccccc1)C1C2C=CC(C2)C1(C)C (configuration not stated) | -29% | ? | ·
CCSc1nc2ccccc2n1C(=O)/C=C/c1ccc(OC)c(OC)c1 | ? | 7.1µM* | 0%
COc1ccc2c(c1)O[C@@H](c1ccc3c(c1)OCO3)[C@H](OC(=O)NCc1ccc3c(c1)OCO3)C2=O | -9% | -9% | 0%
Cc1ccc2nc(N(CCCN(C)C)C(=O)c3cc(-c4cccs4)nc4ccccc34)sc2c1 | ? | 14µM* | ·
CC(C)CCn1c2ccccc2c2cc(CC(N)=O)ccc21 | -15% | 6% | ·
CCCCC/C=C\C/C=C\CCCCCCCC(=O)NCCc1ccc(O)c(O)c1 | 3% | 5% | -2%
c1ccc(-c2ccc(-c3ccccn3)nn2)nc1 | 8.9µM* | 5.6µM* | 10µM*
Cc1nn(CCC#N)c2nc(-c3ccccc3)cc(C(F)(F)F)c12 | -5% | 3% | -5%
O=C(Nc1cc([N+](=O)[O-])ccc1N1CCCC1)c1cccs1 | -4% | 6% | ·
Cc1cc(OCC(=O)NCc2ccccn2)c2c(C)c(Cc3ccccc3)c(=O)oc2c1 | -13% | 12% | ·
SMILES | Gal4-VP16 FLuc | RORgamma inh | Luc counter
O=C1OC(/C(=C\Nc2ccc(F)cc2F)[N+](=O)[O-])c2ccccc21 (configuration not stated) | ? | 14µM* | 0%
Fc1cccc(/C=N/Nc2ccccn2)c1 | ? | 11µM* | -15%
Fc1ccc(NC(=S)Nc2ccc(Cl)cc2Cl)cc1 | 7% | ? | 1%
C/C(=N\NC(=O)c1cc2ccccc2cc1O)c1cc2ccccc2o1 | ? | 10µM* | ·
O=C(C1CCOCC1)N1CCCC(N2CCN(c3ccc(F)cc3)CC2)C1 (configuration not stated) | 9% | 7% | ·
CCCC/C(C)=N/NC(=O)CN(c1ccc(Br)cc1)S(=O)(=O)c1ccccc1 | 1% | 11% | 1%
Cc1onc(-c2ccccc2)c1C(=O)NC(=S)Nc1sc2c(c1C#N)CCCC2 | -88% | 3.5µM* | 1%
CC1CCCN(C(=S)Nc2ccc(S(=O)(=O)N3CCCCC3)cc2)C1 (configuration not stated) | -11% | ? | ·
Cc1nnc(N/N=C/c2ccc(-c3ccccc3F)o2)n1N | ? | 7.9µM* | ·
N/C(=N\OC(=O)c1ccccc1Cl)c1ccncc1 | ? | ? | -7%
C[C@H](O)CN(C)C | -6% | -3% | ·
CC(C)(C)C(=O)NC(=S)Nc1ccc(F)cc1 | ? | 10µM* | 12%
S=C(NCc1ccco1)Nc1cc(Cl)c(Cl)cc1Cl | ? | ? | -1%
COC(=O)c1cc(-c2ccc(OC)c(OC)c2)c2c(=O)[nH]c(=O)n(C)c2n1 | -2% | -6% | ·
Cc1cc(=O)c2c(O)c3c(O)cc(=O)c4c3c3c(cc(O)c1c23)C(C)(C)C=4O | 4µM* | 7.1µM*! | -2%
